Out of some 200,000 compounds screened, about 4,500 (2.2%) were called active. Roughly 12% stayed inconclusive and do not appear here. This is one part of a sample in which actives are shown more often than they occur. A number with no mark means an inactive call. The call rests on the fitted dose curve; in most records, active means well fitted inhibition curve with a large enough effect; inconclusive means small, poorly fitted or top-dose-only effect, or effect the other way; inactive means flat fitted curve, though single readings scatter.
Potency means the concentration at half of the fitted maximal effect.

Sequence of Cruzipain (Trypanosoma cruzi) (P25779 123-467 limits assumed): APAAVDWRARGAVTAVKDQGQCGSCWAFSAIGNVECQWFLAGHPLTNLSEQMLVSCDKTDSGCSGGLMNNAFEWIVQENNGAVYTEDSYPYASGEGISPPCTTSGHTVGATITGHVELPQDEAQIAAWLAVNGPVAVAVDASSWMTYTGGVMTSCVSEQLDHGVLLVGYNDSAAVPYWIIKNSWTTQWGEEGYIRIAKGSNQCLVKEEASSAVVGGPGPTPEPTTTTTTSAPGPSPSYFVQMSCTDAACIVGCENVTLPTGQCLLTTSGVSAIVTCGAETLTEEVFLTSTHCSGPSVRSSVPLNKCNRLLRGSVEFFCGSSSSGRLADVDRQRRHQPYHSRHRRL

This assay has as its target Cruzipain (Trypanosoma cruzi) (UniProt P25779). The assay can be described thus: qHTS Assay for Promiscuous and Specific Inhibitors of Cruzain (without detergent). Further: nearly all actives have a fitted effect of over 40% in size. Conditions: purified cruzain, Z-FR-AMC fluorescence, no detergent. As for the experimental part: Cruzain is a cysteine protease from the tropical parasite Trypanosoma cruzi. Dual qHTS experiment was performed against the NCGC compound collection in order to 1) identify novel inhibitors of the enzyme and 2) profile the compound collection for promiscuous inhibitors operating via colloidal aggregation (by performing detergent-free and detergent-containing comparison screens). Cruzain was assayed by the use of fluorogenic coumarin-based substrate Z-FR-AMC: proteolytic cleavage releases AMC, whose fluorescence is measured at 360 nm excitation and 450 nm emission. Purified cruzain was supplied by the labs of Prof. James McKerrow and Brian Shoichet, UC San Francisco.
This assay had 0.00005% Triton X-100 concentration. See also releated assay "qHTS Assay for Promiscuous and Specific Inhibitors of Cruzain (with detergent)" with 0.01% Triton X-100.
See following references for additional details:
Assay Provider: Shoichet, Brian; University of California, San Fancisco
Screening Center PI: Austin, C.P.
Screening Center: NIH Chemical Genomics Center [NCGC]
Buffer: 100 mM Sodium Acetate, pH 5.5, 5 mM DTT, Triton X-100 concentration: 0.01%.
Buffer in columns 3 and 4 as negative control (no enzyme).
Substrate solution: 2 uM final concentration of Z-FR-AMC (catalog number I-1160, Bachem) dispensed throughout the plate.
Enzyme: 1.5 nM Cruzain final concentration in columns 1, 2, 5-48. Column 1 is neutral (100% activity). Column 2 contained titration of covalent inhibitor K11777, starting concentration 1 mM, then 1:2 dilution in duplicate).
Three uL of enzyme or buffer were dispensed to 1536-well Greiner black solid bottom plates. Compounds and controls (23 nL) were transferred via Kalypsys PinTool. The plates were incubated for 15 min at room temperature, and then 1 uL of substrate solution was added to start the reaction. The plates were immediately transferred to and read 4 times every 30 seconds for 2 min on ViewLux High-throughput CCD imager (Perkin-Elmer) using 360 nm excitation and 450 nm emission fluorescence protocol. The fluorescence intensity difference between the third and the first time points (time lapse of 60 seconds) was used to compute reaction progress.
A general note: qHTS replaces the single test concentration by a dilution series.
For the molecule `COc1cc2nc(SCc3ccc(F)cc3)n3nc(CCn4c(C)nc5ccccc54)nc3c2cc1OC`, the max response, negative = inhibition was -7.57%.

On to `O=C(c1ccccc1F)N1CCC(c2nc3c(nnn3Cc3cccc(F)c3)c(=O)[nH]2)CC1`, for which the max response, negative = inhibition is -6.41%.

`COc1ccccc1NC(=O)CN1C(=O)c2ccccc2Sc2ccc(C(=O)N3CCCC3)cc21`: the max response, negative = inhibition was 4.29%.

With `Cc1cc(N2CCN(S(=O)(=O)c3ccc(C)c(C)c3)CC2)c2ccccc2n1`, the max response, negative = inhibition was 1.17%.

Consider `Cc1ccc(S(=O)(=O)N2CCC(C(=O)Nc3cc(C)ccc3C)CC2)cc1`, for which the max response, negative = inhibition was 10.8%.

Regarding `COC(=O)c1ccc(-c2nc3cc(NC(C)=O)ccc3o2)cc1`, the max response, negative = inhibition was 5.54%.

Take `COc1cc(NS(=O)(=O)c2ccccc2)ccc1-n1nc(C)cc1C`: the max response, negative = inhibition is 4.04%.

As for `COc1cc(NC(=S)NCCSc2ccc(C)cc2)cc(OC)c1`, the Potency is 0.251 µM (active).

As for `O=C(COC(=O)c1cc(=O)[nH]c2ccccc12)Nc1nc(-c2cccc(Br)c2)cs1`, the Potency was 15.8 µM (active).

As for `CCOc1ccc(NC(=O)c2c(NC(=O)Cc3ccccc3)sc3c2CCC(C)C3)cc1` (stereo unspecified), the max response, negative = inhibition is 1.97%.

Regarding `c1ccc(COc2nsnc2N2CCOCC2)cc1`, the max response, negative = inhibition is -3.44%.

Regarding `Cc1ccc(C(=O)Nc2nnc(-c3ccncc3)s2)o1`, the max response, negative = inhibition is -16.9%.

Regarding `CCOC(=O)c1ccc(NC(=O)C2CCN(S(=O)(=O)c3ccc4c(c3)CCCC(=O)N4)CC2)cc1`, the max response, negative = inhibition is 1.28%.

On to `CC(C)(C)c1ccc(OCC(=O)N2CCC(c3nc4ccccc4s3)CC2)cc1`, for which the max response, negative = inhibition is -14.4%.

On to `COc1ccc(OCCCn2c(C)nc3cc(C)c(C)cc32)cc1`, for which the max response, negative = inhibition was 11.2%.

In the case of `Cc1nn(C)c2c1c(C(F)(F)F)cc(=O)n2C(C)C(=O)NCc1ccc(Cl)cc1` (stereo unspecified), the max response, negative = inhibition was -3.11%.

Take `CCC(=O)N1CCc2cc(Br)cc(S(=O)(=O)NCc3ccc(Cl)cc3)c21`: the max response, negative = inhibition is 5.32%.

Consider `O=C(CSc1nc2ccccc2o1)N1CCN(c2ccc(Cl)cc2)CC1`, for which the Potency is 10 µM (active).

Turning to `COc1cccc(C(=O)c2sc3nc(-c4ccccc4)cc(C(F)(F)F)c3c2N)c1`, the max response, negative = inhibition was -13.2%.

Regarding `Cc1ccccc1OC/C(O)=C(\C#N)c1nc2ccccc2[nH]1`, the Potency is 20 µM (active).

In the case of `CCOC(=O)c1c(NC(=O)c2ccc(S(=O)(=O)N(CC)CC)cc2)sc2c1CCCCC2`, the max response, negative = inhibition was 8.24%.

With `CCNC(=O)c1cc2n(n1)CCCN(Cc1ccc(C)cc1)C2=O`, the max response, negative = inhibition is 4.87%.

As for `COC(=O)Cc1nc2ccccc2[nH]1`, the max response, negative = inhibition was -1.4%.

Regarding `COc1ccc(Nc2ncc3c(n2)CCN(C(=O)OC(C)(C)C)C3)cc1`, the max response, negative = inhibition is -2.11%.

In the case of `O=C1OCCN1C(=O)[C@H]1[C@H](c2ccc(F)cc2)C(c2ccccc2)=NN1c1ccc(Br)cc1`, the Potency was 22.4 µM (active).

With `c1ccc2c(c1)-c1ccccc1C2N1CC2CCC(CC2)C1`, the max response, negative = inhibition is 1.3%.

Consider `CCOC(=O)c1ccc(NC(=O)CCn2c(=O)oc3ccccc32)cc1`, for which the max response, negative = inhibition was -3.92%.

In the case of `COC(=O)C(C)Oc1ccc2c(-c3cccc([N+](=O)[O-])c3)cc(=O)oc2c1` (stereo unspecified), the max response, negative = inhibition is 0.187%.

On to `CCOc1ccc(C(=O)N2CCN(CCc3ccccn3)CC2)cc1`, for which the max response, negative = inhibition is -2.86%.

`CCOc1ccc(N(CC)S(=O)(=O)N2CCCC(C(=O)Nc3ccc(C(C)=O)cc3)C2)cc1` (stereo unspecified): the max response, negative = inhibition was -0.766%.

For `Cc1ccc(-c2nnc(Nc3ccc(OCC(N)=O)cc3)c3ccccc23)cc1S(=O)(=O)NCC1CCCO1` (stereo unspecified), the max response, negative = inhibition was 7.01%.

With `COc1ccc(N(C)C(=O)CCS(=O)(=O)c2cccc3nsnc23)cc1`, the max response, negative = inhibition was -4.91%.

For `O=C(NCCN1CCOCC1)[C@H](Cc1ccccc1)N1C(=O)c2ccccc2C1=O`, the max response, negative = inhibition was -6.89%.

`Cn1c(=O)cc(OCC(=O)N2CCN(c3ccccc3)CC2)c2ccccc21`: the max response, negative = inhibition was 3.14%.

In the case of `COc1ccc(C)cc1Nc1nc(-c2c(C)[nH]c3ccccc23)cs1`, the Potency was 25.1 µM (active).

For `Cc1ccc2oc(=O)c3cnn(CC(=O)N4CCN(c5cccc(Cl)c5)CC4)c3c2c1`, the max response, negative = inhibition is -11.7%.

In the case of `CN(c1ccc(C(=O)NCc2ccccn2)cc1)S(C)(=O)=O`, the max response, negative = inhibition is -4.77%.

With `Cn1cc(/C=C/c2nc3ccccc3c(=O)n2-c2ccccc2)c2ccccc21`, the max response, negative = inhibition is 10.3%.

Turning to `O=C(CSc1nc2ccccc2o1)N1CCN(c2ccccc2)CC1`, the max response, negative = inhibition was -4.7%.

As for `c1cnc(Nc2nc(-c3ccc4ccccc4c3)cs2)nc1`, the Potency is 3.98 µM (active).

Turning to `COc1ccc(C2CC(c3ccccc3)=NN2C(=O)c2ccc(Cl)c([N+](=O)[O-])c2)cc1` (stereo unspecified), the Potency was 10 µM (active).

On to `O=S(=O)(c1ccc2nc(N3CCN(c4cccc(Cl)c4)CC3)ccc2c1)N1CCCCC1`, for which the max response, negative = inhibition was -14.3%.

With `CCn1c(C(=O)Nc2cc(Cl)ccc2C)cc2sc(Cl)cc21`, the max response, negative = inhibition was 4.79%.

Take `CC(C)CN(C(=O)c1cccc(S(=O)(=O)N2CCCCC2)c1)C1CCS(=O)(=O)C1` (stereo unspecified): the max response, negative = inhibition is 5.95%.

Take `CN1c2ccc(Cl)cc2-c2nc(SCC(=O)Nc3cc(F)ccc3F)ncc2S1(=O)=O`: the Potency was 12.6 µM (active).

Take `CCOc1ccc(CNC(=O)Cn2cc3c(n2)-c2c(oc(C(=O)N4CCCC4)c2C)CC3)cc1`: the max response, negative = inhibition was 23.3%.
